What all share (experiment): DAPPL (digital affinity profiling via proximity ligation, sequencing); 10 mM Tris-HCl pH 7.5, 50 mM NaCl, 1 mM DTT, 4% glycerol, room temperature, 30 min; GST-TFs on glutathione beads, 16-mer random dsDNA library, 0.1% formaldehyde crosslink after washing; high values mean tight binding
What all share (settings): protein: recombinant; tags: N-terminal GST; dsDNA, one strand shown

The target in assay [1] is T1, FLI1 (Homo sapiens, UniProt Q01543 1-452).
T1 sequence: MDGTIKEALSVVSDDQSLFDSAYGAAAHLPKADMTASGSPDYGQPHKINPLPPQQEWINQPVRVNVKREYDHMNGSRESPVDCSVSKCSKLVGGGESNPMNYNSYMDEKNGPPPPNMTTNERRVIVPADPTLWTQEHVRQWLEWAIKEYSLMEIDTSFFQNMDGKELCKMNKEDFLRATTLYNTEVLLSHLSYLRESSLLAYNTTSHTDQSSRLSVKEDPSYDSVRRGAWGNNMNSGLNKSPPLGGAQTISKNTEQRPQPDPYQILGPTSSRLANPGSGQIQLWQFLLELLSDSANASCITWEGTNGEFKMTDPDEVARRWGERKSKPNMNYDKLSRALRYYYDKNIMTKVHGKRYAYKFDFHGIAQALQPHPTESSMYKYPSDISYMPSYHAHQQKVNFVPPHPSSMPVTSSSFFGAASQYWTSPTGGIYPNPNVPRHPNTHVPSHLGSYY
In a few lines: (§1)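 Binding signal is each hexamer's read frequency for a factor divided by its frequency in the tag-only sample. The factors were GST-fused human transcription factors from yeast, captured on glutathione beads, DNA-barcoded and pooled with that sample. Pools were incubated with 200 nmole of a random double-stranded 16-mer DNA library in Tris/NaCl/DTT/glycerol buffer at room temperature for 30 min, then washed, crosslinked with 0.1% formaldehyde, proximity-ligated with BsaI/T4 ligase (1 h, 37 °C), PCR-amplified and sequenced on an Illumina NextSeq500.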

For assay [2], the target named is T2, ELK1 (Homo sapiens, UniProt P19419 1-428).
T2 sequence: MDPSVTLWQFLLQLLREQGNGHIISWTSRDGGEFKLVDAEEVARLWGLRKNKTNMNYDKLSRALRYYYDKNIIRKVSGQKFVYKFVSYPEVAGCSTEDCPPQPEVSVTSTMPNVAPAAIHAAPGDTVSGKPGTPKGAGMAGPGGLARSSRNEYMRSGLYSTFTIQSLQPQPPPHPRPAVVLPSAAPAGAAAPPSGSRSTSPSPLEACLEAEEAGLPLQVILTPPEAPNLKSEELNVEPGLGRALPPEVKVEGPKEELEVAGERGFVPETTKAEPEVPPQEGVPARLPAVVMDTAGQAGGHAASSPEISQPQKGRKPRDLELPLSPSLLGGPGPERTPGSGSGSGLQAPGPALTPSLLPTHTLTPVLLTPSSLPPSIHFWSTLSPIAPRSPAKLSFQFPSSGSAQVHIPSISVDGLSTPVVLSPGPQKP
Summed up: as §1

Assay [3] concerns the target T3, GABPA (Homo sapiens, UniProt Q06546 1-454).
T3 sequence: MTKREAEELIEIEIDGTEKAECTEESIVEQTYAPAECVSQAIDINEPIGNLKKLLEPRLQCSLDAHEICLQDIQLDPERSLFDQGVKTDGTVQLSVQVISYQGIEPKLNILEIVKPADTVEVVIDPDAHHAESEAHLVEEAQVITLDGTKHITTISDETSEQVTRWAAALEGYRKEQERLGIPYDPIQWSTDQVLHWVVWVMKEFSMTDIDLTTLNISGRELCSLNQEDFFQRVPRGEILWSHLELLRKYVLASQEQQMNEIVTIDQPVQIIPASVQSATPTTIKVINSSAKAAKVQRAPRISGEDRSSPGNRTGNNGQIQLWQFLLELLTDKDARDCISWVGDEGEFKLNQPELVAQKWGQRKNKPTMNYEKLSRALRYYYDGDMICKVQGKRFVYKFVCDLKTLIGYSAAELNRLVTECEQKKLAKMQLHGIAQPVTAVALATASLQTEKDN
Summed up:
as §1

Assay [4] has as its target T4, ERG (Homo sapiens, UniProt P11308 1-479).
T4 sequence: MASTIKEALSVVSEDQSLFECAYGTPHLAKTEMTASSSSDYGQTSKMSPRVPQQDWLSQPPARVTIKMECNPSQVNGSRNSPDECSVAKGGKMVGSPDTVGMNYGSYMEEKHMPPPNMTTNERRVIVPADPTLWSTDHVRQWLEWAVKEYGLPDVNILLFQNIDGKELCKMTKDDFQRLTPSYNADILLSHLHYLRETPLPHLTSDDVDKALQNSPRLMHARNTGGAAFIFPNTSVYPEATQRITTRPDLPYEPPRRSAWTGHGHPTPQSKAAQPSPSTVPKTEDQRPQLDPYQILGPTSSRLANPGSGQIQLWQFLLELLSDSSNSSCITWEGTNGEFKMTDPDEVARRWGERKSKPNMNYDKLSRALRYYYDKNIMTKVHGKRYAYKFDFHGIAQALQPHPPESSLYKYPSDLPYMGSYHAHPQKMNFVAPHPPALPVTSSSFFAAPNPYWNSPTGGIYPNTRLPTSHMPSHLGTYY
Summed up:
as §1

Assay [5] concerns the target ELF1 (Homo sapiens, UniProt P32519 1-619). In a few lines:
as §1

Assay [6] addresses T5, EHF (Homo sapiens, UniProt Q9NZC4 1-300).
T5 sequence: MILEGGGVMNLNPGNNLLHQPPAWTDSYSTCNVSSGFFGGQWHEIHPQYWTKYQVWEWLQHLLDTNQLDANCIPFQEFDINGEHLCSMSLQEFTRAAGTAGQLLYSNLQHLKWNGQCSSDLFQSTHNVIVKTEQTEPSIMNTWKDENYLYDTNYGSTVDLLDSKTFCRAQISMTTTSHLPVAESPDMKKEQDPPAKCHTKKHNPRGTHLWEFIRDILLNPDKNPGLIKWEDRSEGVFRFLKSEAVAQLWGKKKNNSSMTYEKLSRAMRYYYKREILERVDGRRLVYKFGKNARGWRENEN
In a few lines: as §1

Assay [7] concerns the target SPI1 (Homo sapiens, UniProt P17947 1-270). In a few lines: as §1
Assay [8] has as its target SPIB (Homo sapiens, UniProt Q01892 1-262). In a few lines: as §1
The target in assay [9] is T6, ELK3 (Homo sapiens, UniProt P41970 1-407).
T6 sequence: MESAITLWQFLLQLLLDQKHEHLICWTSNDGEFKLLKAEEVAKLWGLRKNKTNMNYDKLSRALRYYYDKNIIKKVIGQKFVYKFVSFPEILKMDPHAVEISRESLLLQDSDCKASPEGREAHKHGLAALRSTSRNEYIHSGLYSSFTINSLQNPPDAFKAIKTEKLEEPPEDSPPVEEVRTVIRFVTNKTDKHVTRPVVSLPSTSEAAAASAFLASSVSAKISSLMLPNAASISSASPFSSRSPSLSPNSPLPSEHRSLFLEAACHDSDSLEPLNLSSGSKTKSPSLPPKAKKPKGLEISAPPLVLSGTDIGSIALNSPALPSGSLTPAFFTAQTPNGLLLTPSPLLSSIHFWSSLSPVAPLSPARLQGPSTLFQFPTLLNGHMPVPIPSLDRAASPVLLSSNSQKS
Summed up: as §1

Assay [10] deals with T7, FEV (Homo sapiens, UniProt Q99581 1-238).
T7 sequence: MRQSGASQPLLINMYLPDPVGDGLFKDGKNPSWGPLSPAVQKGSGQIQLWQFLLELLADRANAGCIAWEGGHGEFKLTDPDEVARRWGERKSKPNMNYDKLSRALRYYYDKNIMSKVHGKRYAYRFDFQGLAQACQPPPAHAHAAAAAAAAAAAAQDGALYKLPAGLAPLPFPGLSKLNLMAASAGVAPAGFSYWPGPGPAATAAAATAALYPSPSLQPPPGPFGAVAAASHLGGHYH
In a few lines: as §1

Assay [11] has as its target ETV5 (Homo sapiens, UniProt P41161 1-510). Summed up:
as §1

In assay [12] the target is T8, SPIC (Homo sapiens, UniProt Q8N5J4 1-248).
T8 sequence: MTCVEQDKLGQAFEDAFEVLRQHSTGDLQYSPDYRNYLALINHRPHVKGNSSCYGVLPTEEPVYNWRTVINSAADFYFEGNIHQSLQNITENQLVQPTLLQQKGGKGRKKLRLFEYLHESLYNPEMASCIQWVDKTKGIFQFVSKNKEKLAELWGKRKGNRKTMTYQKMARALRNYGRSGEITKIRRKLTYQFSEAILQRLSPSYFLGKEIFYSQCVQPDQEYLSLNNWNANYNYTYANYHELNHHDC
In a few lines: as §1

The target in assay [13] is ELF4 (Homo sapiens, UniProt Q99607 1-663). In a few lines:
as §1

For assay [14], the target named is T9, ELK4 (Homo sapiens, UniProt P28324-2 1-405).
T9 sequence: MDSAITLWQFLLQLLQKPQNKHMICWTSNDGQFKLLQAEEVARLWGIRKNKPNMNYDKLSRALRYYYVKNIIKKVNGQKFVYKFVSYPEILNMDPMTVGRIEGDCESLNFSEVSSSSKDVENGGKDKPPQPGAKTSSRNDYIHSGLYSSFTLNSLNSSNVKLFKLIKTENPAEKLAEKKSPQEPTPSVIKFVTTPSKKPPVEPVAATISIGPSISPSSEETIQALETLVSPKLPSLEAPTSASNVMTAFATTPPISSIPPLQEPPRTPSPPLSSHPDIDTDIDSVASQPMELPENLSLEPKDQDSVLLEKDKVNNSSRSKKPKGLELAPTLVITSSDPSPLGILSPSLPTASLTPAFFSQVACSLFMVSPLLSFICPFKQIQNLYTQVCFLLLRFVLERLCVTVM
In a few lines: as §1

Assay [15] addresses T10, ETV2 (Homo sapiens, UniProt O00321 1-342).
T10 sequence: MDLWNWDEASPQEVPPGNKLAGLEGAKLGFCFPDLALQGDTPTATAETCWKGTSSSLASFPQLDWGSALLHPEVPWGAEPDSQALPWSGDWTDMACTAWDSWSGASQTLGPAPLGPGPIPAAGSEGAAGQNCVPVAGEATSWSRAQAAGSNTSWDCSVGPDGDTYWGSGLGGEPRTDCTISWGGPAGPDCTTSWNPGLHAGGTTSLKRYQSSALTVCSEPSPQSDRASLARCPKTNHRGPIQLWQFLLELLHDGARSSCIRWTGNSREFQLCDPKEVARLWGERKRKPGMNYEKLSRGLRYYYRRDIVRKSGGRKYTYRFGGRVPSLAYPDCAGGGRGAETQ
Summed up: as §1

For assay [16], the target named is T11, ELF3 (Homo sapiens, UniProt P78545 1-371).
T11 sequence: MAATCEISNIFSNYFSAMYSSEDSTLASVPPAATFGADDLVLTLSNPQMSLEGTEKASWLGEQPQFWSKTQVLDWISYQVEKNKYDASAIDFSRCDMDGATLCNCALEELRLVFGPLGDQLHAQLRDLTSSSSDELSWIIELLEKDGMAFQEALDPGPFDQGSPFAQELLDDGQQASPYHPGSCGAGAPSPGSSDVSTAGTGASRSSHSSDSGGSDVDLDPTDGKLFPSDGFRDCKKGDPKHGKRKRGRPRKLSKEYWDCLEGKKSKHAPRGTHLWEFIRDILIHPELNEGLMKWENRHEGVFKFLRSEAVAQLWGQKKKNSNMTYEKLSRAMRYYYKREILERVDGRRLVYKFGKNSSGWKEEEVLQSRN
In a few lines: as §1

Assay [17] addresses CRX (Homo sapiens, UniProt O43186 1-299). Summed up: as §1
Assay [18] addresses ETV1 (Homo sapiens, UniProt P50549 1-477). Summed up:
as §1

CRX, sequence (O43186 whole entry): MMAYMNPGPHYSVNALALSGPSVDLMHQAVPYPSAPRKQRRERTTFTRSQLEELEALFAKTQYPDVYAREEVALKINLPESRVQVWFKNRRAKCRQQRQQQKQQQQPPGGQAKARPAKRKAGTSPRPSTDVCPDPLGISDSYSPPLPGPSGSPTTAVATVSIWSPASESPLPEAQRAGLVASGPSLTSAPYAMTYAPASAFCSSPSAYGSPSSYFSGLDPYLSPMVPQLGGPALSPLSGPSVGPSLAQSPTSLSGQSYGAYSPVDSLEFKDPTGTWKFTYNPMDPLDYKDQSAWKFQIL
ETV1, sequence (P50549 whole entry): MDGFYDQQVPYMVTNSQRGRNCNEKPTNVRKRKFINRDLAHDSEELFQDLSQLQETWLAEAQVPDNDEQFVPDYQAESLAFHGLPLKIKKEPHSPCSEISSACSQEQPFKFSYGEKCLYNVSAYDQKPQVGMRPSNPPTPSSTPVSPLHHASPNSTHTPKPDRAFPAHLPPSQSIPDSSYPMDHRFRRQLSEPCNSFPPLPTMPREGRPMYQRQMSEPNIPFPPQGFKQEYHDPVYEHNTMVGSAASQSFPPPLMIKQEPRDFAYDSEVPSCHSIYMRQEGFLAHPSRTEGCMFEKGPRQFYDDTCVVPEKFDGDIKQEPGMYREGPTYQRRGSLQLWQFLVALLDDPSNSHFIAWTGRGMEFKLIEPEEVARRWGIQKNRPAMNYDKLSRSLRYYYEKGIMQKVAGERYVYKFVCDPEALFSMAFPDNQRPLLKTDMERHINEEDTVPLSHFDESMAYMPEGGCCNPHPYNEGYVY
ELF1, sequence (P32519 whole entry): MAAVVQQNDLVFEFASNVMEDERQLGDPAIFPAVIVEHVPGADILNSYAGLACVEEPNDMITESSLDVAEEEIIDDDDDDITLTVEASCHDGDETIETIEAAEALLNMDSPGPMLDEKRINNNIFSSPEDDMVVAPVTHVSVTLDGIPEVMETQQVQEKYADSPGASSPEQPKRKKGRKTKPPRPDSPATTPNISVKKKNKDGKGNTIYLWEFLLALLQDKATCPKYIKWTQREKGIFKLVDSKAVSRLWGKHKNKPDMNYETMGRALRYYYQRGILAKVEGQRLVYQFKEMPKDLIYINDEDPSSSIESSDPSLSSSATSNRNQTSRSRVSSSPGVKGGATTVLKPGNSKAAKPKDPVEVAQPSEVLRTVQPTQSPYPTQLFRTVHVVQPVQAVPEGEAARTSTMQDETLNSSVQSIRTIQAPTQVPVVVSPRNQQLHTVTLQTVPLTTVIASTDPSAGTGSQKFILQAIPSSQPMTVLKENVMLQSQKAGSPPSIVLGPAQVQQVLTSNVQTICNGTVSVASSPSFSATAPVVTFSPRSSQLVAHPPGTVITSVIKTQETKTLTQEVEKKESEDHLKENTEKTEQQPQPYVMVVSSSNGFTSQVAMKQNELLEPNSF
ELF4, sequence (Q99607 whole entry): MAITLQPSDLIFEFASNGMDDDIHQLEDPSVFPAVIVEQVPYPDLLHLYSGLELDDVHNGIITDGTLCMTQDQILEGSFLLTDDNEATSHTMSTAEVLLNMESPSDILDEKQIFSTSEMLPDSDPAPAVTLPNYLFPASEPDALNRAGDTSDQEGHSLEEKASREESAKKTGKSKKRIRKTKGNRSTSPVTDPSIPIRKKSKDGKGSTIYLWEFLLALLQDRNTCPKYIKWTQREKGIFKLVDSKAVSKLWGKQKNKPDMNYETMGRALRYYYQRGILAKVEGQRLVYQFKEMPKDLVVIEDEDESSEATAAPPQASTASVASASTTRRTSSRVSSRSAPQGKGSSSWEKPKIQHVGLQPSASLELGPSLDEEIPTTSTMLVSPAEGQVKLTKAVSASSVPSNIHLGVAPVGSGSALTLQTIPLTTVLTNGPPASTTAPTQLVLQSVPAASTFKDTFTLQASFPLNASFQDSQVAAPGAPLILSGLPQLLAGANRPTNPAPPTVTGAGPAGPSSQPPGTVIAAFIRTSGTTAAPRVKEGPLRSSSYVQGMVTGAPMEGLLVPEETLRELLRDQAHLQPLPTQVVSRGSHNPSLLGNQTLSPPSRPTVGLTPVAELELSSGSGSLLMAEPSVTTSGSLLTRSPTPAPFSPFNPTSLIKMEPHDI
SPIB, sequence (Q01892 whole entry): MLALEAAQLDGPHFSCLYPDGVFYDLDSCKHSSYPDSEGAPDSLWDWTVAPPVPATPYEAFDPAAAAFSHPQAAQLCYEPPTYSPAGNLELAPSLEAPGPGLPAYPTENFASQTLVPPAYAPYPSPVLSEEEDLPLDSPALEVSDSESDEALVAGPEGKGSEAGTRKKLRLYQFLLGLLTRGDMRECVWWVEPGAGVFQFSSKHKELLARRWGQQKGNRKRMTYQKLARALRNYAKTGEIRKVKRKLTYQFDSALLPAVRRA
ETV5, sequence (P41161 whole entry): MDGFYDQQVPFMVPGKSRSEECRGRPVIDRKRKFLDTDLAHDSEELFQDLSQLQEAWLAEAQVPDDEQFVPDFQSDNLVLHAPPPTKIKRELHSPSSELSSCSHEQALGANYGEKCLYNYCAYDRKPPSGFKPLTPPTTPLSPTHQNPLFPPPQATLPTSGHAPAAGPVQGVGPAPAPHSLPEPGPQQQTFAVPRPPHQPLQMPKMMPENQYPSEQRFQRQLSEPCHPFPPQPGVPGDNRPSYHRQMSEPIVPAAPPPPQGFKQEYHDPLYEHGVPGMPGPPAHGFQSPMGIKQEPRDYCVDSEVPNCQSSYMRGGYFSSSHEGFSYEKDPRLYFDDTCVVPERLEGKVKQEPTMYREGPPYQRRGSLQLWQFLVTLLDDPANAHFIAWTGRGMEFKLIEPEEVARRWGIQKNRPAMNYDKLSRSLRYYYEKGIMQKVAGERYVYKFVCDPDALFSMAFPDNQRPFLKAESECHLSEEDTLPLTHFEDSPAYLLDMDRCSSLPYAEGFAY

Take AAAGGG: the binding signal in assay [1] was 1.21 fold enrichment (6-mer frequency, TF over GST control); in [2] it was 1.11 fold enrichment (6-mer frequency, TF over GST control); in assay [3] it was 1.22 fold enrichment (6-mer frequency, TF over GST control); in assay [4], 1.12 fold enrichment (6-mer frequency, TF over GST control); in assay [5] it was 1.09 fold enrichment (6-mer frequency, TF over GST control); in assay [6], 1.2 fold enrichment (6-mer frequency, TF over GST control). Also, the binding signal is 1.68 fold enrichment (6-mer frequency, TF over GST control) in [7]; 1.19 fold enrichment (6-mer frequency, TF over GST control) in assay [8]; 1.1 fold enrichment (6-mer frequency, TF over GST control) in assay [9]; 1.11 fold enrichment (6-mer frequency, TF over GST control) in [10]; 1.21 fold enrichment (6-mer frequency, TF over GST control) in [11]; 1.22 fold enrichment (6-mer frequency, TF over GST control) in assay [12]. For the same sequence, the binding signal in [13] is 1.19 fold enrichment (6-mer frequency, TF over GST control); in [14] it was 1.1 fold enrichment (6-mer frequency, TF over GST control); in [15], 1.05 fold enrichment (6-mer frequency, TF over GST control); in assay [16] it was 1.25 fold enrichment (6-mer frequency, TF over GST control); in assay [17], 1.08 fold enrichment (6-mer frequency, TF over GST control); in [18] it was 1.26 fold enrichment (6-mer frequency, TF over GST control).

On to CGGTTT, for which the binding signal in assay [1] was 1.26 fold enrichment (6-mer frequency, TF over GST control); in [2], 1.18 fold enrichment (6-mer frequency, TF over GST control); in assay [3], 1.25 fold enrichment (6-mer frequency, TF over GST control); in assay [4], 1.33 fold enrichment (6-mer frequency, TF over GST control); in [5] it was 1.26 fold enrichment (6-mer frequency, TF over GST control); in [6] it was 1.27 fold enrichment (6-mer frequency, TF over GST control). Further, the binding signal in assay [7] is 1.44 fold enrichment (6-mer frequency, TF over GST control); in assay [8], 1.23 fold enrichment (6-mer frequency, TF over GST control); in assay [9] it was 1.25 fold enrichment (6-mer frequency, TF over GST control); in assay [10], 1.44 fold enrichment (6-mer frequency, TF over GST control); in assay [11], 1.21 fold enrichment (6-mer frequency, TF over GST control); in assay [12], 1.23 fold enrichment (6-mer frequency, TF over GST control). The binding signal was 1.21 fold enrichment (6-mer frequency, TF over GST control) in assay [13]; 1.23 fold enrichment (6-mer frequency, TF over GST control) in [14]; 1.11 fold enrichment (6-mer frequency, TF over GST control) in assay [15]; 1.24 fold enrichment (6-mer frequency, TF over GST control) in assay [16]; 1.05 fold enrichment (6-mer frequency, TF over GST control) in assay [17]; 1.32 fold enrichment (6-mer frequency, TF over GST control) in [18].

For the origin of these results see publication PMC7862700, “An all-to-all approach to the identification of sequence-specific readers for epigenetic DNA modifications on cytosine”.
